Data published in PubChem BioAssay (Tox21).
A number with no mark means an inactive call. Active and inactive are the calls of the source. The call rests on the fitted dose curve.

Assay: qHTS assay to identify small molecule agonists of the sonic hedgehog signaling (Shh) pathway (AID 1259368); further: nearly all actives have a fitted effect of over 15% in size;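 on activity change: NIH/3T3-derived 3T3Gli1-Luc cells carrying a stable Gli1-driven firefly luciferase reporter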
Settings: NIH/3T3 Gli1-Luc reporter, luciferase, 24 h; series mostly up to 92.4 µM; activity change: at the top concentration
Text: National Center for Advancing Translational Sciences [NCATS]
NIH Chemical Genomics Center [NCGC]
U.S. Environmental Protection Agency [EPA]
National Institutes of Environmental Health Sciences [NIEHS]
National Toxicology Program [NTP]
The sonic hedgehog (Shh) pathway is essential for normal embryonic development. Dysregulation of the Shh pathway can cause severe developmental defects in organs. Therefore chemicals that interfere with the pathway are potential developmental toxicants. A cell line designated 3T3Gli1-Luc (DMB/OARSA/CFSAN/FDA, Laurel, MD), a NIH/3T3 derived clone containing stably integrated Gli1-Luc reporter is used to detect chemical interference of the Shh pathway, by changes in the expression of the firefly Luc gene under the control of the Gli1 transcriptional response element. This cell line was used to screen Tox21 libraries for identifying and prioritizing the potential developmental toxicants that interfere Shh pathway.
3T3 Gli1-Luc cells were dispensed at 2,000 per well in 5uL of culture medium into white solid bottom 1536-well plates (Greiner Bio-One, Monroe, NC) using a Multidrop Combi (Thermo Scientific, Waltham, MA) dispenser. The assay plates were incubated at 37 C and 5% CO2 for 4hr, and then 23nL of compounds dissolved in DMSO and positive control were transferred using a Pintool station (Wako, San Diego, CA). The assay plates were incubated at 37C and 5% CO2 for 24hr. For luciferase read, 4uL of Amplite Luciferase reporter gene assay reagent (AAT Bioquest, Inc. Sunnyvale, CA) was added to each well of the assay plates using Flying Reagent Dispenser (FRD, Aurora Discovery, San Diego, CA) and incubated at room temperature for 30min. The luminescence signal was measured using a ViewLux plate reader (Perkin Elmer, Shelton, CT).
On the % scale 0 is the no-effect control and ±100 the full control effect; potency means the concentration at half of the fitted maximal effect.

| SMILES | Potency | activity change |
| --- | --- | --- |
| Clc1ccc(C(c2ccc(Cl)cc2)C(Cl)Cl)cc1 | inactive | – |
| CCCCN(CCCC)C(=S)[S-].CCCCN(CCCC)C(=S)[S-].[Ni+2] | – | 0.636% [at 42.5 µM, hits give high values] |
| CC(=O)[O-].CC(=O)[O-].O.O.O.[Pb+2] | – | -2.88% |
| COc1cnc(OC)n2nc(NS(=O)(=O)c3c(OCC(F)F)cccc3C(F)(F)F)nc12 | – | -0.251% |
| CSC1=N[C@@](C)(c2ccccc2)C(=O)N1Nc1ccccc1 | – | -2.29% |
| Oc1ccc(Cl)c(Cl)c1 | – | -6.47% |
| CN1C(=O)[C@@H](NC(=O)c2cc3ccccc3[nH]2)N=C(c2ccccc2)c2ccccc21 | – | 2.22% [at 42.5 µM, hits give high values] |
| COc1ccc2[nH]cc(CCN(C(C)C)C(C)C)c2c1 | – | 2.38% |
| CC1CCCC1 | – | 0.18% |
| CCN(CC)Cc1nccn1-c1ccc([N+](=O)[O-])cc1C(=O)c1ccccc1Cl | – | 2.16% [at 42.5 µM, hits give high values] |
| CCN(CC)CCc1c[nH]c2ccccc12 | – | 0.578% |
| CCCCn1cc[n+](C)c1.[Cl][Fe-]([Cl])([Cl])[Cl] | – | 4.85% |
| Nc1nc(N)nc(Cl)n1 | – | -0.726% |
| CC(C)N(C(=O)CCl)c1ccccc1 | inactive | – |
| CCOP(=S)(OCC)Oc1cc(C)nc(N(CC)CC)n1 | – | 0.837% |
| BrCCCBr | – | 0.111% |
| CCc1cccc(C)c1N(C(=O)CCl)[C@@H](C)COC | – | -3.58% |
| COC(=O)c1cc(Oc2ccc(Cl)cc2Cl)ccc1[N+](=O)[O-] | – | -0.182% |
| CN/C(=N\[N+](=O)[O-])NCc1cnc(Cl)s1 | – | 0.0158% |
| CCCCCCCCCCCCCCn1cc[n+](C)c1 | inactive | – |

| SMILES | Potency | activity change |
| --- | --- | --- |
| CC(C)C(Br)C(=O)NC(N)=O (stereo not given) | – | 2.33% [at 42.5 µM, hits give high values] |
| Oc1ccc([C@H]2CNCc3c2ccc(O)c3O)cc1O | – | 0.54% [at 42.5 µM, hits give high values] |
| CC(=O)[O-].CC(=O)[O-].CC(=O)[O-].[Sb+3] | – | 0.122% [at 3.27 µM, hits give high values] |
| CC(=O)O.CC(=O)O.CC(=O)O.CC(=O)O.CC(=O)O.CC(=O)O.CC(=O)O.O.O.[Cr].[Cr].[Cr] | – | 0.112% |
| CC(=O)[O-].CC(=O)[O-].[Co+2] | 54.5 µM (active) | – |
| CC#C[C@]1(O)CC[C@H]2[C@@H]3C[C@H](C)C4=CC(=O)CC[C@]4(C)[C@H]3CC[C@@]21C | – | 0.162% [at 42.5 µM, hits give high values] |
| Nc1ccc(Cl)cc1C(=O)c1ccccc1F | – | -0.681% [at 42.5 µM, hits give high values] |
| CCCCC(CC)COC(=O)OOC(C)(C)C (stereo not given) | – | 0.165% |
| CC1CN1 (stereo not given) | – | -1.48% |
| C=CCBr | – | -0.322% |
| CSSC | – | 4.13% |
| Cc1c([N+](=O)[O-])c(C)c([N+](=O)[O-])c(C(C)(C)C)c1[N+](=O)[O-] | – | -2.18% |
| CCN(CC)CCN1C(=O)CN=C(c2ccccc2F)c2cc(Cl)ccc21 | – | 0.0855% [at 42.5 µM, hits give high values] |
| COP(=S)(OC)Oc1nc(Cl)c(Cl)cc1Cl | – | -2.37% |
| Cc1ccccc1OP(=O)(Oc1ccccc1C)Oc1ccccc1C | – | 0.286% |
| c1ccc2c(c1)cc1ccc3cccc4ccc2c1c34 | – | 7.7% |
| Oc1cc(Cl)cc(Cl)c1 | – | -4.12% |
| O=S(=O)(O)F | – | 0.77% |
| ClSC(Cl)(Cl)Cl | – | -0.281% |
| CC(C)=CCN1CC[C@@]2(C)c3cc(O)ccc3C[C@@H]1[C@@H]2C | – | -0.663% |
